# Reference: PubChem BioAssay AID1347418 (Sanford-Burnham Center for Chemical Genomics, 2020)
# Hit rate of the full screen: of about 1,300 compounds, about 750 (58%) were called active. The list shows a part of the results. Values without a mark were called inactive.
# Biological target: Sulfhydryl oxidase 1 (Homo sapiens) (UniProt O00391)
# Test: inhibition of human sulfhydryl oxidase QSOX1 – biochemical, ROS-Glo H2O2 luminescence, HTS, primary screen (AID 1347418)
# Conditions: recombinant QSOX1, ROS-Glo H2O2 luminescence; at 12.5 µM; stronger effect = higher value; active = any value above zero
# Chain of Sulfhydryl oxidase 1 (Homo sapiens) (O00391 whole entry, looked up): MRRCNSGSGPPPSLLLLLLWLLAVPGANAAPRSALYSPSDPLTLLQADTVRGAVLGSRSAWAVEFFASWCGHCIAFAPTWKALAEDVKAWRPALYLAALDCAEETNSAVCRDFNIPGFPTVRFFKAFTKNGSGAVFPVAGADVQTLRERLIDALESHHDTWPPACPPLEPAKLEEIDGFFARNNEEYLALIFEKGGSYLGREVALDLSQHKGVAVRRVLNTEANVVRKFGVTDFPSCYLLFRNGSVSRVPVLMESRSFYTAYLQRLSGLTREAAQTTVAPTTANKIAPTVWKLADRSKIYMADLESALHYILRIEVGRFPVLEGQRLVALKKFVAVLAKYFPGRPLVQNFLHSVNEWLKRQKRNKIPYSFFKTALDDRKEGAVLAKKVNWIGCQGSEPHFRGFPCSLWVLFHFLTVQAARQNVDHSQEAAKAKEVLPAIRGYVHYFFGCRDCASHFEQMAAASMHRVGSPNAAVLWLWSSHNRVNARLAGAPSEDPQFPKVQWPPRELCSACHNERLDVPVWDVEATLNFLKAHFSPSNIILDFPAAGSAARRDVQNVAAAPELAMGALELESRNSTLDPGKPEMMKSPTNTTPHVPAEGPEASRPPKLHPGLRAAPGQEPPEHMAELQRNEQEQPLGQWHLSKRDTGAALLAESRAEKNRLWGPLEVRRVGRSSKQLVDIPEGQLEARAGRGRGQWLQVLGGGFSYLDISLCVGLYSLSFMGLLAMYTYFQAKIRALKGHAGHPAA
row,SMILES,inhibition
1,C#CCN(C)CCCOc1ccc(Cl)cc1Cl,-1.5%
2,CC(C)c1ccc2c(c1)c(SC(C)(C)C)c(CC(C)(C)C(=O)O)n2Cc1ccc(Cl)cc1,8.9% (active)
3,O=C(CCCN1CCC(O)(c2ccc(Cl)cc2)CC1)c1ccc(F)cc1,-4%
4,CCCCOc1cc(CC2CNC(=O)N2)ccc1OC (centres undefined),-0.2%
5,CCCN(CCc1ccccc1)C1CCc2c(O)cccc2C1 (centres undefined),-0.3%
6,CC(C(=O)O)c1cccc(C(=O)c2ccccc2)c1 (centres undefined),-2.4%
7,COc1cccc(OC)c1OCCNCC1CSc2ccccc2O1 (centres undefined),-0.7%
8,CCCN(CCC)C(=O)C(CCC(=O)O)NC(=O)c1ccccc1 (centres undefined),-6.3%
9,C[C@]12CC[C@@H]3c4ccc(O)cc4CC[C@H]3[C@@H]1CCC2=O,-1.6%
10,CCCN(CCC)CCc1cccc2c1CC(=O)N2,1.5% (active)
11,CCOC(=O)c1cnc2c(cnn2CC)c1NN=C(C)C,0.7% (active)
12,Nc1nc2ccc(Cl)cc2c2nc(-c3ccco3)nn12,-0.2%
13,CC(=O)O[C@H]1C(=O)[C@@]2(C)C([C@H](OC(=O)c3ccccc3)[C@]3(O)C[C@H](OC(=O)[C@H](O)[C@@H](NC(=O)c4ccccc4)c4ccccc4)C(C)=C1C3(C)C)[C@]1(OC(C)=O)CO[C@@H]1C[C@@H]2O (some centres undefined),1.7% (active)
14,CC(CN1c2ccccc2Sc2ccccc21)N(C)C (centres undefined),43.7% (active)
15,Oc1cc2c(c(Cl)c1O)CCNCC2c1ccccc1 (centres undefined),24.1% (active)
16,CN1C(C(=O)Nc2ccccn2)=C(O)c2ccccc2S1(=O)=O,-4.7%
17,COc1ccc(NC(=O)/C=C/c2ccc(Cl)cc2)cc1,12.1% (active)
18,Nc1ccn([C@@H]2O[C@H](CO)[C@@H](O)C2O)c(=O)n1 (some centres undefined),6% (active)
19,CCCCCC(O)c1cccc(OCc2ccc3ccccc3n2)c1 (centres undefined),2.8% (active)
20,O=c1[nH]cnc2[nH]ncc12,7.1% (active)
21,NC(N)=N/N=C/c1c(Cl)cccc1Cl,-2.6%
22,CCC1(O)CC2CN(CCc3c([nH]c4ccccc34)[C@@](C(=O)OC)(c3cc4c(cc3OC)N(C)C3[C@]45CCN4CC=C[C@@](CC)([C@@H](OC(C)=O)[C@]3(O)C(=O)OC)[C@H]45)C2)C1 (some centres undefined),6.7% (active)
23,CN(C)C(=O)/N=N/C(=O)N(C)C,8.2% (active)
24,CNCCC(Oc1ccccc1OC)c1ccccc1 (centres undefined),-2.5%
25,NC12CC3CC(CC(C3)C1)C2,-0.1%

row,SMILES,inhibition
1,CC(C)NCC(O)COc1cccc2ccccc12 (centres undefined),-1.6%
2,O=C(O)CCC(C(=O)O)N1C(=O)c2ccccc2C1=O (centres undefined),-1%
3,CC1=C(C(=O)O)N2C(=O)[C@@H](NC(=O)C(N)C3=CCC=CC3)[C@H]2SC1 (some centres undefined),-1.3%
4,CN1CCN2c3ccccc3Cc3ccccc3C2C1 (centres undefined),-1.9%
5,NCC1OC(O[C@@H]2[C@H](O)C(OC3C(O)C(N)CC(N)C3OC3OC(CO)C(O)C(O)C3N)O[C@@H]2CO)C(N)C(O)C1O (some centres undefined),-3.5%
6,NCCc1ccc(O)c(O)c1,8.1% (active)
7,O=c1oc(Cl)c(Cl)c2ccccc12,-1.8%
8,CCCn1c(=O)c2[nH]c(-c3ccc(S(=O)(=O)O)cc3)nc2n(CCC)c1=O,-0.7%
9,O=c1ccc2ccc(O)c(O)c2o1,31.6% (active)
10,COCCOC(=O)C1=C(C)NC(C)=C(C(=O)OC/C=C/c2ccccc2)C1c1cccc([N+](=O)[O-])c1 (centres undefined),5.1% (active)
11,CNc1ncnc2c1ncn2[C@@H]1O[C@H](CO)[C@H](O)C1O (some centres undefined),-6.8%
12,Fc1ccc(C(OCCCc2cnc[nH]2)c2ccc(F)cc2)cc1,4.3% (active)
13,Cn1cnc2c1c(=O)[nH]c(=O)n2C,3.2% (active)
14,CC(C)C[C@H](NC(=O)[C@@H](O)[C@H](N)Cc1ccccc1)C(=O)O,0.1% (active)
15,CN(C)CCC(c1ccccc1)c1ccccn1 (centres undefined),1.1% (active)
16,O=C(c1ccc(F)cc1)C1CCN(CCn2c(=O)[nH]c3ccccc3c2=O)CC1,1.5% (active)
17,Fc1ccc([C@@H]2CCNC[C@H]2COc2ccc3c(c2)OCO3)cc1,-0.5%
18,C1CCc2nnnn2CC1,-0.2%
19,O=c1[nH]c2cc(Cl)ccc2c(O)c1-c1ccc(Oc2ccccc2)cc1,-2.9%
20,C[C@@H](O)[C@H]1C(=O)N2C(C(=O)O)=C(SCCN=CN)C[C@H]12,-5.2%
21,CN(C)CCOC(c1ccccc1)c1ccccc1,4.3% (active)
22,NC(N)=NC(=O)c1nc(Cl)c(N2CCCCCC2)nc1N,1.7% (active)
23,N[C@@H]1CONC1=O,-12.8%
24,N[C@@H](COP(=O)(O)O)C(=O)O,-1.4%
